Results on 23 molecules are retold here after article PMC4336329 (PLoS ONE, 2015).

Screen size: about 310,000 compounds; about 14,000 (4.5%) showed an effect of 50% or more. Effects have a minus sign here. For the sample, strong results were picked, then their nearest neighbours and some compounds at random.
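Further: peak tail current of the secondary pulse compared with the same well before compound.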

Sequence of human ether-à-go-go-related gene (hERG) potassium channel (Q12809 whole entry, looked up): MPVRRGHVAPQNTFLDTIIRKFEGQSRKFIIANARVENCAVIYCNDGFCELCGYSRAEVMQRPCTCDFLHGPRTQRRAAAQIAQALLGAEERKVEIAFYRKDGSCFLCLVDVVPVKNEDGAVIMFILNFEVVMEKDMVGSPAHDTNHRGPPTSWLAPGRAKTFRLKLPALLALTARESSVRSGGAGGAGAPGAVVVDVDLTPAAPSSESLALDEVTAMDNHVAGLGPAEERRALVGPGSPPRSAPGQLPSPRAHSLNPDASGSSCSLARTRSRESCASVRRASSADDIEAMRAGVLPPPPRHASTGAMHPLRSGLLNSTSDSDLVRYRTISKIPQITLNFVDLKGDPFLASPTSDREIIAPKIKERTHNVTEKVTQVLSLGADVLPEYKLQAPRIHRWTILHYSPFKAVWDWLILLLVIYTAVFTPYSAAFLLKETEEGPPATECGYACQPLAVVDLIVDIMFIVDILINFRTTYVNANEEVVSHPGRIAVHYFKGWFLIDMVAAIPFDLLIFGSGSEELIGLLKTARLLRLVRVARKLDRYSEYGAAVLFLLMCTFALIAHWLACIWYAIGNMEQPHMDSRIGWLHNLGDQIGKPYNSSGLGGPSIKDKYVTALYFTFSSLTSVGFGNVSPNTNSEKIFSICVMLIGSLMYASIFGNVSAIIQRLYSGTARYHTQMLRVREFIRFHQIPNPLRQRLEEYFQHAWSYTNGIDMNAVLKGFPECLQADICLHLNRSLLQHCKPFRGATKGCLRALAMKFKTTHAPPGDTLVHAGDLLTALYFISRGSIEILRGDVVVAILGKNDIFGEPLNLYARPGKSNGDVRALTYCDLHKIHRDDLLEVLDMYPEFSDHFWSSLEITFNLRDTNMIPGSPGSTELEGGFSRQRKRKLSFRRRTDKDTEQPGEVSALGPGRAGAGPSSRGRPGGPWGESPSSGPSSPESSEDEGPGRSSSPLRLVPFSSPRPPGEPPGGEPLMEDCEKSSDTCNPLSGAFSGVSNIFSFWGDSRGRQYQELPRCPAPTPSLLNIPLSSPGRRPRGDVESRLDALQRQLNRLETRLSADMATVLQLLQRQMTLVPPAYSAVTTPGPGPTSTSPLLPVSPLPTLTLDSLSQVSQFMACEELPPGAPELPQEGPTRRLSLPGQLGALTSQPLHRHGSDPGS

The test addresses human ether-à-go-go-related gene (hERG) potassium channel (human, UniProt Q12809). The test is described as follows: primary screen, population patch clamp on CHO cells stably expressing hERG; higher = less effect of the substance.
`CCOC(=O)c1ccc(NC(=O)COc2ccccc2CNCCO)cc1`: the “hERG current change (%, negative = inhibition) at 10uM” value is on record as -24%. With `c1ccc(-c2csc3nnc(SCc4ccc5c(c4)OCCO5)n23)cc1`, the “hERG current change (%, negative = inhibition) at 10uM” value came to -3.29%.

Turning to `O=C(Nc1ccccc1)Nc1cc(S(=O)(=O)N2CCOCC2)ccc1N1CCCC1`, the “hERG current change (%, negative = inhibition) at 10uM” value is listed as -71%. For `Cc1nnc(NC(=O)CC(CN(C)S(=O)(=O)c2ccccc2)c2ccccc2)s1` (centres unmarked), the “hERG current change (%, negative = inhibition) at 10uM” value is listed as -18.7%. As for `Cc1cc(Br)cc(C)c1NC(=O)c1ccc(C#N)cc1F`, the figure is -21.2%; as for `CC(c1ccccc1)C1C(C#N)=C(N)OC2=C1C(=O)CCC2` (centres unmarked), -6.39%. In the case of `CCOC(=O)C1CCN(C(=O)C2CCCN(S(=O)(=O)c3ccc(OCC)c(Cl)c3)C2)CC1` (centres unmarked), the “hERG current change (%, negative = inhibition) at 10uM” value is given as -40.8%. Under `O=C(Nc1ccccc1C(F)(F)F)N1CCN(c2ccccn2)CC1` stands 9.98%; under `CC1CCCN(C(=O)CCc2ccccc2)C1` (centres unmarked), -5.7%; under `Cl.Clc1ccc(CN2C3=NCCCN3c3ccccc32)c(Cl)c1`, -66%. `COc1cc(CNCc2cccnc2)ccc1OCc1ccccc1.Cl`: the “hERG current change (%, negative = inhibition) at 10uM” value is reported as -21.8%. Turning to `O=C(COc1ccc(-c2nnco2)cc1)Nc1c(F)cccc1F`, the “hERG current change (%, negative = inhibition) at 10uM” value amounted to 0.851%. Regarding `O=C(CSc1ccc(-c2ccco2)nn1)Nc1ccc(F)cc1`, the “hERG current change (%, negative = inhibition) at 10uM” value is on record as -68.5%. As for `OCC1(CCc2ccccc2)CCN(Cc2cnc(N3CCCC3)s2)CC1`, the figure is -70.3%; as for `Cc1cc(NCCC(C)C)n2nc(C)c(-c3ccccc3)c2n1`, 1.03%; as for `Cc1noc(C(=O)Nc2ccc(F)c(Cl)c2)c1Cl`, 8.86%. `COC(=O)N/N=C/c1c[nH]c2ccccc12`: the “hERG current change (%, negative = inhibition) at 10uM” value was determined as 14.5%.

In the case of `CN1CCN(CCC(=O)Nc2cccc(Br)c2)CC1`, the “hERG current change (%, negative = inhibition) at 10uM” value came out at -19%.

`Cc1ccc(/C=C(/C#N)c2nc(CCN3C(=O)c4ccccc4C3=O)cs2)cc1`: the “hERG current change (%, negative = inhibition) at 10uM” value is listed as 21.6%.

For the molecule `CCOc1ccc(NC(=O)C2CCCN(C(=O)Nc3ccccc3)C2)cc1` (centres unmarked), the “hERG current change (%, negative = inhibition) at 10uM” value is 2.35%.

As for `O=C(CCOc1ccccc1)Nc1ccnn1C1CCN(Cc2ccc(CO)o2)CC1`, the “hERG current change (%, negative = inhibition) at 10uM” value is 6.52%. On to `N#CCc1cc2ccc3cccc4ccc(c1)c2c34`, for which the “hERG current change (%, negative = inhibition) at 10uM” value is listed as 16.2%. On to `COC(=O)/C=C1\SC(=Nc2ccccc2)NC1=O`, for which the “hERG current change (%, negative = inhibition) at 10uM” value was 9.64%.
